This is an account of results in publication PMC11062922 (Nature Chemical Biology, 2023).

Design in all cases: species or system human, MV4-11 + K-562 + COLO205 + SK-N-BE2 + OVCAR-8
The subject of one assay is AKT2. To be noted: read-out: apparent Kd, n = 1.
In another assay the test system is MAPK14. To be noted: read-out: apparent Kd; compound concentrations:100 nM and 1000 nM (sheet 'Samples'); n = 1.
The test system of another assay is DYRK1A. To be noted: read-out: apparent Kd, compound concentrations: 100 nM and 1000 nM (sheet 'Samples'), n = 1.
The subject of the next assay is DDR1. To be noted: read-out: apparent Kd, n = 1.
The next assay has as its system EGFR. To be noted: read-out: apparent Kd, n = 1.
The subject of another assay is FLT3. To be noted: read-out: apparent Kd; compound concentrations:100 nM and 1000 nM (sheet 'Samples'); n = 1.
The subject of another assay is ACVR1B. To be noted: read-out: apparent Kd, compound concentrations: 100 nM and 1000 nM (sheet 'Samples'), n = 1.
For a further assay, the system named is ACVR1. To be noted: read-out: apparent Kd, compound concentrations: 100 nM and 1000 nM (sheet 'Samples'), n = 1.
A further assay deals with EPHA1. To be noted: read-out: apparent Kd; compound concentrations: 100 nM and 1000 nM (sheet 'Samples'), CATDS: 6.90247660864724E-2; n = 1.
A further assay concerns GSK3A. To be noted: read-out: apparent Kd, compound concentrations: 100 nM and 1000 nM (sheet 'Samples'), n = 1.
A further assay has as its system SIK2. To be noted: read-out: apparent Kd, compound concentrations: 100 nM and 1000 nM (sheet 'Samples'), n = 1.
The next assay concerns SRC. To be noted: read-out: apparent Kd, compound concentrations: 100 nM and 1000 nM (sheet 'Samples'), n = 1.
The subject of the next assay is BTK. To be noted: read-out: apparent Kd; compound concentrations: 100 nM and 1000 nM (sheet 'Samples'), CATDS: 1.37109395342906E-2; n = 1.
A further assay has as its system CSK. To be noted: read-out: apparent Kd; compound concentrations: 100 nM and 1000 nM (sheet 'Samples'), CATDS: 1.8899514592430999E-2; n = 1.
A further assay concerns FRK. To be noted: read-out: apparent Kd; compound concentrations: 100 nM and 1000 nM (sheet 'Samples'), CATDS: 2.08537323275855E-2; n = 1.
Another assay has as its system LYN. To be noted: read-out: apparent Kd; compound concentrations: 100 nM and 1000 nM (sheet 'Samples'), CATDS: 2.0380924471609701E-2; n = 1.
A further assay concerns TNK2. To be noted: read-out: apparent Kd; compound concentrations: 100 nM and 1000 nM (sheet 'Samples'), CATDS: 1.5113768238236E-2; n = 1.
The subject of the next assay is ZAK. To be noted: read-out: apparent Kd; compound concentrations: 100 nM and 1000 nM (sheet 'Samples'), CATDS: 1.7977927791487699E-2; n = 1.
The next assay deals with GSK3B. To be noted: read-out: apparent Kd; compound concentrations: 100 nM and 1000 nM (sheet 'Samples'), CATDS: 0.25409844627903599; n = 1.
Setting [1] is: compound concentrations:100 nM and 1000 nM (sheet 'Samples').

Where two headings read alike, the source gives them in different places.

As for `Cc1cccc(-c2cc(-c3c[nH]nc3-c3ccccn3)ccn2)c1` [GW679395X], the values for the potency estimated from few doses with AKT2 (setting [1]) and in the assay on MAPK14 were 2340 nM and 1290 nM, respectively.

`O=C1N=C(NCC(CO)c2ccccc2)S/C1=C\c1ccc2ncccc2c1` (stereo not shown) [RO4582641-000]: the potency estimated from few doses in the assay on DYRK1A (CATDS: 9.2693691803080097E-2) is 353 nM.

As to `CCn1cc(-c2ccnc3[nH]c(-c4cccc(CN(C)C)c4)cc23)c(-c2ccc(NC(=O)N(C)C)cc2)n1` [GSK1070916], in the assay on DDR1 (setting [1]), the potency estimated from few doses is 869 nM.

In the case of `CS(=O)(=O)Cc1ccc(Nc2nccc(-c3c(-c4cccc(NC(=O)C5CCCCC5)c4)nn4ncccc34)n2)cc1` [GSK350559A], the potency estimated from few doses is 401 nM in the assay on DDR1 (setting [1]), 1890 nM in the assay on EGFR (setting [1]) and 660 nM with FLT3.

`Cc1ccc(O)cc1Nc1ccnc2cc(-c3ccccn3)ccc12.Cl` [GW440139A]: the potency estimated from few doses was 9.88 nM in the assay on ACVR1B (CATDS: 0.14783179697021401), 556 nM with ACVR1 (CATDS: 2.9577067141002798E-2) and 38.9 nM in the assay with EPHA1.

As for `CNC1=NC(=O)/C(=C/c2ccc3ncccc3c2)S1` [RO4595949-000], the potency estimated from few doses with DYRK1A (CATDS: 0.10780330705145599) was 209 nM.

For the compound `Cl.O=C1N=C(NCc2ccccn2)S/C1=C\c1ccc2ncccc2c1` [RO4874953-001], the potency estimated from few doses was 893 nM with DYRK1A (CATDS: 0.10050944146971801) and 1370 nM with GSK3A (CATDS: 8.1690756727002906E-2).

`CN1C(=O)c2ccccc2N(C)c2nc(Nc3cnn(C4CCNCC4)c3)ncc21` [XMD-17-51]: the potency estimated from few doses in the assay on ACVR1B (CATDS: 2.1196121470028601E-2) was 383 nM; in the assay on ACVR1 (CATDS: 1.6735726463305099E-2) it was 805 nM; in the assay on DDR1 (compound concentrations: 100 nM and 1000 nM (sheet 'Samples'), CATDS: 1.7451025116255701E-2) it was 697 nM; in the assay on SIK2 (CATDS: 2.05809527554131E-2) it was 416 nM; in the assay with SRC (CATDS: 1.6357706357996601E-2), 875 nM.

As to `COc1ccc(Nc2nccc(N3CCC(NC(=O)Nc4ccc5c(c4)OCO5)C3)n2)cc1` (stereo not shown) [GSK1379745A], the potency estimated from few doses in the assay with AKT2 (compound concentrations: 100 nM and 1000 nM (sheet 'Samples'), CATDS: 4.5642212363568399E-2) was 1150 nM.

Consider `COc1ccccc1CCNC1=NC(=O)/C(=C/c2ccc3ncccc3c2)S1` [RO4503316-000], for which, in the assay on DYRK1A (CATDS: 0.20132255504791199), the potency estimated from few doses was 128 nM.

With `CC(C)c1nc(-c2cccc(NS(=O)(=O)c3ccccc3)c2)c(-c2ccnc(Nc3ccc4c(c3)CN(C)CC4)n2)s1` [GSK1649598A], the potency estimated from few doses is 628 nM with ACVR1B (CATDS: 1.6553743316138101E-2); 1250 nM in the assay on ACVR1 (CATDS: 1.3619919375172601E-2); 1210 nM in the assay on BTK; 433 nM in the assay on CSK; 1520 nM with DDR1 (compound concentrations: 100 nM and 1000 nM (sheet 'Samples'), CATDS: 1.30172526981645E-2); 298 nM with EGFR (compound concentrations: 100 nM and 1000 nM (sheet 'Samples'), CATDS: 2.2005426873151199E-2). Also, the potency estimated from few doses in the assay with FRK is 338 nM; with LYN, 358 nM; with SIK2 (CATDS: 1.6344481967555599E-2), 653 nM; in the assay with SRC (CATDS: 1.45663528778369E-2), 960 nM; in the assay on TNK2, 842 nM; in the assay on ZAK, 495 nM.

On to `Cn1cc(C2=C(c3cn(CCCO)c4ccccc34)C(=O)NC2=O)c2ccccc21` [RO0317377-000], for which the potency estimated from few doses with GSK3A (CATDS: 0.248455440441466) is 311 nM; in the assay with GSK3B, 301 nM.
